The panel holds about 83,000 compounds, 20% with a hit somewhere; the sample as a whole holds those more often.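 Assay: single dose, 48 h. Readout: percent growth (0 = no net growth; negative = cell death). Active: <10.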 The source made the active and inactive calls.
The compounds below were run on HL-60(TB) leukemia (assay: NCI-60 one-dose screen, 48 h (100 = growth as untreated, 0 = no growth, -100 = all killed)). Settings: 10 µM unless noted.

Structure (SMILES) | growth
O=C1Nc2cc(-c3ccc(NS(=O)(=O)c4ccc(C(F)(F)F)cc4)cc3)ccc2/C1=C/c1ccc[nH]1 | 1.77% (active)
COc1ccc2[nH]cc(-c3cc4nc(-c5cn(C)c6ncccc56)cc(N)n4n3)c2c1 | -35.4% (active)
N#CC1=C(c2cccs2)Nc2c(c(-c3ccccc3)nn2-c2ccccc2)C12C(=O)Nc1ccc(Br)cc12 (stereo not given) | -7.78% (active)
COc1ccc2[nH]c(=O)c(CSc3ccccc3Nc3nccc(-c4ccc(Cl)cc4)n3)cc2c1 | 23.2% (inactive)
Brc1ccc(-c2n(Cc3ccc4ccccc4c3)c(-c3ccccc3)c(-c3ccccc3)[n+]2Cc2ccc3ccccc3c2)cc1 | -5.57% (active)

— PubChem BioAssay (NCI)
